Results as given in the supplement of paper PMC10646978.
± gives the standard deviation.

Columns and labels:
Conditions in all cases: modulator concentration 10 µM
[1] = system: RAW-Dual (murine macrophage reporter line); experiment: NF-kB reporter (SEAP) activity fold change vs agonist alone; higher = enhanced NF-kB activity
Method in brief: (§1)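 RAW-Dual murine macrophage reporter cells were seeded at 50 000 per well in 384-well plates and pre-incubated 1 hour at 37 °C with compound pin-transferred to 10 μM final. After 1 hour, a PRR agonist was added and cells incubated overnight. Supernatant NF-κB (SEAP, QUANTI-Blue, 620 nm absorbance) and IRF (Lucia luciferase, QUANTI-Luc, luminescence) signals were divided by the mean agonist-only control on the same plate to give fold change. Two replicate plates were averaged, with errors by propagation.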

[2] = system: RAW-Dual (murine macrophage reporter line); experiment: IRF reporter (Lucia luciferase) activity fold change vs agonist alone; higher = enhanced IRF activity
Method in brief: as §1

[3] = system: RAW-Dual (murine macrophage reporter line); experiment: viability score (confluency relative to resting cells, overnight) (fraction); higher = more viable, active = viable (0.7 or more)
Method in brief: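 Compound was added at a final 10 μM to RAW-Dual macrophages in 384-well plates and left overnight. Confluency was imaged with IncuCyte, and two masks were generated in IncuCyte software over all imaged wells. Each viability score is confluency relative to resting cells, and a compound met the cutoff only when both masks were above 70% of resting cells.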

[4] = agonist: CpG ODN 1826 0.5 ug/mL

Compound	NF-kB reporter [1, 4]	NF-kB reporter ([1]; agonist: LPS 0.1 ug/mL)	NF-kB reporter ([1]; agonist: MPLA […])	IRF reporter ([2]; agonist: 3'3'-cGAMP 10 ug/mL)	IRF reporter ([2]; agonist: LPS 0.1 ug/mL)	IRF reporter ([2]; agonist: MPLA […])	viability score [3]
CC1CCC2C(C)(C)C3CC12CCC3(C)O (centres undefined)	1.04 ± 0.081	0.883 ± 0.11	0.965 ± 0.094	0.999 ± 0.052	1.15 ± 0.16	1.25 ± 0.23	1.05 (active)
CCc1nc2ccccc2[nH]1	1.04 ± 0.18	0.954 ± 0.076	1.06 ± 0.1	0.998 ± 0.028	1.23 ± 0.12	1.44 ± 0.21	1.01 (active)
CN1C[C@@H]2c3ccccc3Oc3ccc(Cl)cc3[C@H]2C1.O=C(O)/C=C\C(=O)O	0.164 ± 0.03	0.821 ± 0.14	0.908 ± 0.14	0.475 ± 0.044	0.914 ± 0.088	1.07 ± 0.13	0.252 (inactive)
CCCOc1ccc(-c2ccc(-c3nc(Cc4ccc(OC)c(OC)c4)no3)cc2)cc1	0.763 ± 0.062	0.972 ± 0.046	1.04 ± 0.097	0.978 ± 0.048	1.08 ± 0.063	1.12 ± 0.12	1.01 (active)
CN(C)[C@@H]1C(O)=C(C(N)=O)C(=O)[C@@]2(O)C(O)=C3C(=O)c4c(O)ccc(Cl)c4[C@@H](O)[C@H]3C[C@@H]12.Cl	1.29 ± 0.098	0.965 ± 0.055	1.17 ± 0.038	0.728 ± 0.048	0.971 ± 0.068	0.828 ± 0.12	0.984 (active)
COc1cc2ccc(=O)oc2cc1O	1.04 ± 0.31	0.862 ± 0.062	0.892 ± 0.057	0.909 ± 0.053	1.11 ± 0.17	0.946 ± 0.12	1 (active)
Cc1ccn2c(-c3csc(NCc4ccccc4)n3)c(C)nc2c1	0.787 ± 0.061	1.03 ± 0.048	1.19 ± 0.15	0.442 ± 0.05	1.38 ± 0.082	1.46 ± 0.12	1.01 (active)
CN1CCN(C2=Nc3ccccc3Oc3ccc(Cl)cc32)CC1 [Prestw-132]	1.08 ± 0.22	0.804 ± 0.09	0.812 ± 0.079	0.944 ± 0.054	1.08 ± 0.18	0.961 ± 0.18	1.03 (active)
O=c1[nH]c(=O)n([C@H]2C[C@H](O)[C@@H](CO)O2)cc1I	1.11 ± 0.15	0.928 ± 0.058	0.992 ± 0.044	1.04 ± 0.068	0.992 ± 0.069	0.967 ± 0.15	0.998 (active)
CCS(=O)(=O)N1CCN(c2ccc(Nc3ncc(C(N)=O)c(NC4CC4)n3)cc2)CC1.Cl	1.08 ± 0.046	0.355 ± 0.033	0.622 ± 0.042	0.0973 ± 0.0051	0.301 ± 0.072	0.324 ± 0.081	0.899 (active)
O=C(Nc1ccccc1Cl)c1ccc(OCC2CCCO2)nc1 (centres undefined)	1.17 ± 0.066	1.06 ± 0.12	0.981 ± 0.026	1.3 ± 0.35	1 ± 0.058	0.976 ± 0.098	0.999 (active)
CN(C)CC/C=C1\c2ccccc2COc2ccccc21.Cl	0.888 ± 0.038	1.06 ± 0.15	1.36 ± 0.096	0.434 ± 0.02	0.73 ± 0.14	0.876 ± 0.3	1.01 (active)
O=C1C(=Cc2ccccc2)SC(=S)N1CO	0.546 ± 0.053	0.757 ± 0.058	0.725 ± 0.08	0.741 ± 0.073	1.03 ± 0.16	1.15 ± 0.32	0.968 (active)
Cl.NCCCC[C@H](N)C(=O)O	1.03 ± 0.31	0.949 ± 0.063	1.01 ± 0.064	0.867 ± 0.052	1.2 ± 0.14	1.12 ± 0.18	1.01 (active)
Nc1cccc(O)c1	0.98 ± 0.099	1.08 ± 0.069	1.03 ± 0.023	0.983 ± 0.09	0.946 ± 0.092	0.938 ± 0.11	0.997 (active)
Cc1nnc(NN=Cc2ccc(O)c([N+](=O)[O-])c2)[nH]c1=O	1.07 ± 0.14	1.01 ± 0.097	1.03 ± 0.035	0.98 ± 0.045	0.979 ± 0.14	1.01 ± 0.25	0.992 (active)
COC(=O)[C@H](c1ccccc1Cl)N1CCc2sccc2C1.O=S(=O)(O)O	0.811 ± 0.21	0.993 ± 0.28	1.06 ± 0.12	1.11 ± 0.081	1.02 ± 0.29	0.955 ± 0.22	0.954 (active)
O=c1c2c([nH]c3c(-c4cccc5ccccc45)cnn13)CCCC2	1.02 ± 0.095	1.07 ± 0.067	0.913 ± 0.062	0.987 ± 0.027	1.47 ± 0.23	1.09 ± 0.2	1.01 (active)
Cc1cccc(CS(=O)(=O)N2CCC(S(=O)(=O)c3nccn3C)CC2)c1	1.04 ± 0.078	1.02 ± 0.082	0.983 ± 0.038	1.04 ± 0.088	0.979 ± 0.089	1.05 ± 0.12	0.998 (active)
COc1ccc(NC(=O)CCn2nc(C)nc2C)cc1	1.04 ± 0.099	1.07 ± 0.085	0.963 ± 0.12	0.961 ± 0.049	1.09 ± 0.068	1.01 ± 0.12	1 (active)
O=C(NCCSC1CCOCC1)c1ccc(Cl)s1	1.21 ± 0.069	0.992 ± 0.1	1.02 ± 0.036	0.898 ± 0.055	1.03 ± 0.054	1.13 ± 0.14	1 (active)
NCCCS(=O)(=O)O	0.883 ± 0.069	1 ± 0.072	0.98 ± 0.024	1.06 ± 0.058	0.978 ± 0.039	0.891 ± 0.12	0.998 (active)
Cc1cc2nc3sc(=Cc4ccc(F)cc4)c(=O)n3c2cc1C	0.99 ± 0.12	0.932 ± 0.12	1.04 ± 0.097	0.817 ± 0.03	1.07 ± 0.12	1.07 ± 0.13	1.03 (active)
COc1ccc(OS(=O)(=O)c2ccc3cc(OC)ccc3c2)cc1	0.982 ± 0.088	1.14 ± 0.089	1.06 ± 0.068	1 ± 0.035	1.43 ± 0.1	1.03 ± 0.15	1 (active)
COCCCOc1ccnc(CS(=O)c2nc3ccccc3[nH]2)c1C (centres undefined)	1.24 ± 0.3	1.07 ± 0.098	1.11 ± 0.11	0.839 ± 0.029	1.22 ± 0.13	1.28 ± 0.23	0.98 (active)
C=CC(=O)N1CCC(Oc2cc3c(Nc4ccc(Cl)c(Cl)c4F)ncnc3cc2OC)CC1	0.879 ± 0.037	0.909 ± 0.095	1.05 ± 0.061	1.08 ± 0.064	1.36 ± 0.3	1.49 ± 0.48	0.97 (active)
Cc1cnc2c(c1NCCCO)c(=O)n(C)c(=O)n2C	1.1 ± 0.1	1.01 ± 0.088	1.02 ± 0.027	0.881 ± 0.04	0.947 ± 0.11	0.887 ± 0.21	0.995 (active)
